According to PubChem BioAssay (Tox21):
Records with an inconclusive call do not appear. The source made the active and inactive calls. Unless noted, the call rests on the fitted dose curve; in most records, active means well fitted curve in the direction sought with a large enough effect in the repeat runs; inconclusive means weak or mixed curves; inactive means flat fitted curve, though single readings scatter.

Key:
[1] = qHTS assay to test for compound auto fluorescence at 535 nm (green) in HEK293 cells (AID 720680)
[2] = qHTS assay to test for compound auto fluorescence at 460 nm (blue) in HEK293 cell free culture (AID 720681)
Outline: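 Blue fluorescence (Ex 405/Em 460 nm, triamterene-equivalent) was read immediately after pin transfer of compound or DMSO into medium (DMEM, 10% FBS) without cells.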

[3] = qHTS assay to test for compound auto fluorescence at 535 nm (green) in HEK293 cell free culture (AID 720682)
Outline: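 Cell-free medium (DMEM, 10% FBS) receives compound or DMSO by pintool. Plate read directly at Ex 485/Em 535 nm. Signal converted to fluorescein equivalency.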

[4] = qHTS assay to test for compound auto fluorescence at 590 nm (red) in HEK293 cell free culture (AID 720683)
Outline: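 Red-channel autofluorescence of compounds in culture medium (DMEM, 10% FBS), no cells, measured at 540/590 nm. Rose Bengal sodium is the reference fluorophore for equivalence.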

[5] = qHTS assay to test for compound auto fluorescence at 590 nm (red) in HepG2 cell free culture (AID 720684)
Outline: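 Cell-free; medium MEM + 10% FBS; compound or DMSO added by pintool; read Ex 540/Em 590 nm; Rose Bengal sodium as red reference fluorophore.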

[6] = qHTS assay to test for compound auto fluorescence at 460 nm (blue) in HepG2 cell free culture (AID 720685)
Outline: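 Cell-free plates of MEM plus 10% FBS received 23 nL compound or DMSO vehicle; blue-channel (405/460 nm) intensity scored against triamterene as reference fluorophore.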

[7] = qHTS assay to test for compound auto fluorescence at 535 nm (green) in HepG2 cell free culture (AID 720686)
[8] = qHTS assay to test for compound auto fluorescence at 460 nm (blue) in HepG2 cells (AID 720687)
Outline: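 Blue-channel autofluorescence (Ex/Em 405/460 nm, triamterene-equivalent) was measured after 1 hr compound exposure at 37 C, 5% CO2. Cells were HepG2, plated overnight at 37 C in MEM plus 10% FBS.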

[9] = molecular target: Glucocorticoid receptor (Homo sapiens) (UniProt P04150); test: qHTS assay to identify small molecule agonists of the glucocorticoid receptor (GR) signaling pathway (AID 720691; active means well fitted activation curve with a large enough effect in the signal ratio in the repeat runs, not every such curve was filed as active; the % refers to the signal ratio)
Outline: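 Agonist-mode qHTS in HeLa cells stably expressing a glucocorticoid-response-element beta-lactamase reporter. Fluorescence intensity read with FRET substrate (2 h, room temperature) after 18 h compound treatment at 37 C.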

[10] = molecular target: Glucocorticoid receptor (Homo sapiens) (UniProt P04150); test: qHTS assay to identify small molecule antagonists of the glucocorticoid receptor (GR) signaling pathway (AID 720692; active means well fitted inhibition curve with a large enough effect in the signal ratio in the repeat runs, not every such curve was filed as active; the % refers to the signal ratio)
Outline: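 Inhibition of dexamethasone-driven (5 nM final) beta-lactamase expression was measured in GRE-reporter HeLa cells over 18 h at 37C. Fluorescence was read after 2 h with the B/G FRET substrate at room temperature.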
On the % scale 0 is the no-effect control and ±100 the full control effect.

Sequence of Glucocorticoid receptor (Homo sapiens) (P04150 whole entry, looked up): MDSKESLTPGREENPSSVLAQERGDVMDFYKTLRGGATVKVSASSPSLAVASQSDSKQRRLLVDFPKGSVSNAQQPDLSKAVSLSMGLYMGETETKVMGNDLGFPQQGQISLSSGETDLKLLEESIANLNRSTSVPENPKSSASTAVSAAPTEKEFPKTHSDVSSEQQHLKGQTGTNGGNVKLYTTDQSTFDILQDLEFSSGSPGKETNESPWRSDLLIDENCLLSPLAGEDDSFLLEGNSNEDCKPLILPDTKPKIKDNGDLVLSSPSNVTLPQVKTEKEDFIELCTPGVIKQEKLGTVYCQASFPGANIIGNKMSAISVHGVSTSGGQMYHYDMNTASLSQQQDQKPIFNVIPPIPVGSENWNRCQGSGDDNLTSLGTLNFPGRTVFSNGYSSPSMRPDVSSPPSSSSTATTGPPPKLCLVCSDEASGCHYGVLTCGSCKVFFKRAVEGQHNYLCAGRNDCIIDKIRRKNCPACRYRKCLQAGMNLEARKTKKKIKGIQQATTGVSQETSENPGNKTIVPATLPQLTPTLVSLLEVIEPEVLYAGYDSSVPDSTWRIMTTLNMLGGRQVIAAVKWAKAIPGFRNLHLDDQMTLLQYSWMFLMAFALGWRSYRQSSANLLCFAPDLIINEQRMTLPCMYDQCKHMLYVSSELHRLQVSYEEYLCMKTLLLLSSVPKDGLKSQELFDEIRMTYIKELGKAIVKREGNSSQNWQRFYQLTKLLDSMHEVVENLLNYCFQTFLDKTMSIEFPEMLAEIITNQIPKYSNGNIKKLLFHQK

CC(=O)OC/C=C(/C)CCC=C(C)C
inactive: outcome [1] | outcome [2] | outcome [3] | outcome [4] | outcome [5] | outcome [6] | outcome [7] | outcome [8] | Potency [9] | outcome [10]

CC(C)CC(O)Cc1ccccc1 (stereo not given)
inactive: outcome [1] | outcome [2] | outcome [3] | outcome [4] | outcome [5] | outcome [6] | outcome [8]

C/C=C(\C)C(=O)OC/C=C(\C)CCC=C(C)C
inactive: outcome [1] | outcome [2] | outcome [3] | outcome [4] | outcome [5] | outcome [6] | outcome [7] | outcome [8] | Potency [9] | outcome [10]

COCc1nnc(-c2ccc[n+]([O-])c2)n1-c1c(Cl)c(Cl)cc2[nH]c(=O)c(=O)[nH]c12
inactive: outcome [1] | outcome [2] | outcome [3] | outcome [4] | outcome [5] | outcome [6] | outcome [8]

Nc1nc(Cl)cc(Cl)n1
inactive: outcome [1] | outcome [2] | outcome [3] | outcome [4] | outcome [5] | outcome [6] | outcome [7] | outcome [8] | Potency [9] | outcome [10]

N=C(N)S(=O)O
inactive: outcome [1] | outcome [2] | outcome [3] | outcome [4] | outcome [5] | outcome [6] | outcome [8]

CC(=O)Nc1ccc(S(=O)(=O)Nc2cc(C)on2)cc1
inactive: outcome [1] | outcome [2] | outcome [3] | outcome [4] | outcome [5] | outcome [6] | outcome [8]

CC(C)(C)OC(=O)c1ccccc1C(=O)O
inactive: outcome [1] | outcome [2] | outcome [3] | outcome [4] | outcome [5] | outcome [6] | outcome [8]

O=c1[nH]c(=O)c2cn[nH]c2[nH]1
inactive: outcome [1] | outcome [2] | outcome [3] | outcome [4] | outcome [5] | outcome [6] | outcome [7] | outcome [8] | Potency [9] | outcome [10]

CCc1ccc(CC)cc1
inactive: outcome [1] | outcome [2] | outcome [3] | outcome [4] | outcome [5] | outcome [6] | outcome [7] | outcome [8] | Potency [9] | outcome [10]

COC(=O)c1ccc(C(=O)O)cc1
inactive: outcome [1] | outcome [2] | outcome [3] | outcome [4] | outcome [5] | outcome [6] | outcome [7] | outcome [8] | Potency [9] | outcome [10]

COc1ccc2cc(CCC(C)=O)ccc2c1
inactive: fluorescence, % of fluorescein [1] -0.0683% [at 18.6 µM] | fluorescence, % of fluorescent control [2] -0.26% [at 18.6 µM] | activity change [3] -0.0416% [at 18.6 µM] | fluorescence, % of fluorescent control [4] 0.474% [at 18.6 µM] | fluorescence, % of Rose Bengal [5] -0.0935% [at 18.6 µM] | fluorescence, % of fluorescent control [6] 0.0413% [at 18.6 µM] | fluorescence, % of fluorescent control [8] 0.0207% [at 18.6 µM] | Potency [9]

CCCCCCCCS(=O)(=O)O
inactive: outcome [1] | outcome [2] | outcome [3] | outcome [4] | outcome [5] | outcome [6] | outcome [8]

N=C(N)N1CCc2ccccc2C1
inactive: outcome [1] | outcome [2] | outcome [3] | outcome [4] | outcome [5] | outcome [6] | outcome [7] | outcome [8] | Potency [9] | outcome [10]

C[Si](C)(C)O[Si](O)(O)O
inactive: outcome [1] | outcome [2] | outcome [3] | outcome [4] | outcome [5] | outcome [6] | outcome [7] | outcome [8] | Potency [9] | outcome [10]

CCCCOCCCC
inactive: outcome [1] | outcome [2] | outcome [3] | outcome [4] | outcome [5] | outcome [6] | outcome [7] | outcome [8] | outcome [10]

CCCCCCCCC1CO1 (stereo not given)
inactive: outcome [1] | outcome [2] | outcome [3] | outcome [4] | outcome [5] | outcome [6] | outcome [7] | outcome [8] | Potency [9] | outcome [10]

CNCCc1ccccn1
inactive: fluorescence, % of fluorescein [1] -0.0419% [at 18.6 µM] | fluorescence, % of fluorescent control [2] 0.0128% [at 18.6 µM] | activity change [3] -0.037% [at 18.6 µM] | fluorescence, % of fluorescent control [4] -0.0269% [at 18.6 µM] | fluorescence, % of Rose Bengal [5] 0.0243% [at 18.6 µM] | fluorescence, % of fluorescent control [6] 0.0418% [at 18.6 µM] | fluorescence, % of fluorescent control [8] 0.114% [at 18.6 µM] | Potency [9]

OCCC(F)(F)C(F)(F)C(F)(F)C(F)(F)C(F)(F)C(F)(F)F
inactive: outcome [1] | outcome [2] | outcome [3] | outcome [4] | outcome [5] | outcome [6] | outcome [7] | outcome [8] | outcome [10]

COCCCOc1cc(C[C@@H](C[C@H](N)[C@@H](O)C[C@H](C(=O)NCC(C)(C)C(N)=O)C(C)C)C(C)C)ccc1OC
inactive: outcome [1] | outcome [2] | outcome [3] | outcome [4] | outcome [5] | outcome [6] | outcome [7] | outcome [8] | Potency [9] | outcome [10]

C[C@H]1COc2c(C3(N)CC3)c(F)cc3c(=O)c(C(=O)O)cn1c23
inactive: outcome [1] | outcome [2] | outcome [3] | outcome [4] | outcome [5] | outcome [6] | outcome [7] | outcome [8] | Potency [9] | outcome [10]

C[n+]1ccccc1/C=N/O
inactive: fluorescence, % of fluorescein [1] -0.0429% [at 18.6 µM] | fluorescence, % of fluorescent control [2] 0.0506% [at 18.6 µM] | activity change [3] -0.0149% [at 18.6 µM] | fluorescence, % of fluorescent control [4] -0.29% [at 18.6 µM] | fluorescence, % of Rose Bengal [5] -0.356% [at 18.6 µM] | fluorescence, % of fluorescent control [6] -0.0014% [at 18.6 µM] | fluorescence, % of fluorescein control [7] 0.0162% [at 18.6 µM] | fluorescence, % of fluorescent control [8] 0.0546% [at 18.6 µM] | Potency [9] | outcome [10]

CC(C)OC(=O)C(C(=O)OC(C)C)=C1SC=CS1
inactive: outcome [1] | outcome [2] | outcome [3] | outcome [4] | outcome [5] | outcome [6] | outcome [7] | outcome [8] | Potency [9] | outcome [10]

CC(=O)OC1CCC(C(C)(C)C)CC1 (stereo not given)
inactive: outcome [1] | outcome [2] | outcome [3] | outcome [4] | outcome [5] | outcome [6] | outcome [7] | outcome [8] | Potency [9] | outcome [10]

CCCCCCCCCCCCCCCC/C=C/C1CC(=O)OC1=O (stereo not given)
inactive: outcome [1] | outcome [2] | outcome [3] | outcome [4] | outcome [5] | outcome [6] | outcome [8] | Potency [9]

CCCCNCC
inactive: outcome [1] | outcome [2] | outcome [3] | outcome [4] | outcome [5] | outcome [6] | outcome [7] | outcome [8] | outcome [10]

CCN1CCN(C(=O)N[C@@H](C(=O)N[C@@H]2C(=O)N3[C@@H]2SC(C)(C)[C@H]3C(=O)O)c2ccccc2)C(=O)C1=O
inactive: outcome [1] | outcome [2] | outcome [3] | outcome [4] | outcome [5] | outcome [6] | outcome [8]

CC(C)(Sc1cc(C(C)(C)C)c(O)c(C(C)(C)C)c1)Sc1cc(C(C)(C)C)c(O)c(C(C)(C)C)c1
inactive: fluorescence, % of fluorescein [1] 0.0112% [at 18.6 µM] | fluorescence, % of fluorescent control [2] -0.101% [at 18.6 µM] | activity change [3] 0.0049% [at 18.6 µM] | fluorescence, % of fluorescent control [4] -0.146% [at 18.6 µM] | fluorescence, % of fluorescent control [6] -0.0941% [at 18.6 µM] | fluorescence, % of fluorescein control [7] -0.106% [at 18.6 µM] | fluorescence, % of fluorescent control [8] 0.0012% [at 18.6 µM]

Clc1cc(Cl)c(Cl)c(Cl)c1Cl
inactive: outcome [1] | outcome [2] | outcome [3] | outcome [4] | outcome [6] | outcome [7] | outcome [8] | outcome [10]

C=CCCCCCCCCCCCCCC
inactive: fluorescence, % of fluorescein [1] -0.003% [at 18.6 µM] | fluorescence, % of fluorescent control [2] 0.006% [at 18.6 µM] | activity change [3] 0.0547% [at 18.6 µM] | fluorescence, % of fluorescent control [4] -0.342% [at 18.6 µM] | fluorescence, % of fluorescent control [6] -0.0168% [at 18.6 µM] | fluorescence, % of fluorescein control [7] 0.0254% [at 18.6 µM] | fluorescence, % of fluorescent control [8] 0.001% [at 18.6 µM] | outcome [10]

CN1C(CCl)Nc2cc(Cl)c(S(N)(=O)=O)cc2S1(=O)=O (stereo not given)
inactive: outcome [1] | outcome [2] | outcome [3] | outcome [4] | outcome [6] | outcome [7] | outcome [8] | outcome [10]

CCCCCC(CC)OC(=O)CCCOc1ccc(Cl)cc1Cl (stereo not given)
inactive: outcome [1] | outcome [2] | outcome [3] | outcome [4] | outcome [6] | outcome [7] | outcome [8] | Potency [9]

NCC1CCC(C(=O)Oc2ccc(CCC(=O)O)cc2)CC1 (stereo not given)
inactive: outcome [1] | outcome [2] | outcome [3] | outcome [4] | outcome [6] | outcome [7] | outcome [8]

O=Cc1ccc(C(=O)O)cc1
inactive: outcome [1] | outcome [2] | outcome [3] | outcome [4] | outcome [5] | outcome [6] | outcome [8] | Potency [9] | outcome [10]

Nc1ccc(C(=O)NCC(=O)O)cc1
inactive: fluorescence, % of fluorescein [1] -0.0255% [at 18.6 µM] | fluorescence, % of fluorescent control [2] 0.0205% [at 18.6 µM] | activity change [3] -0.0258% [at 18.6 µM] | fluorescence, % of fluorescent control [4] -0.0926% [at 18.6 µM] | fluorescence, % of fluorescent control [6] -0.124% [at 18.6 µM] | fluorescence, % of fluorescent control [8] -0.0546% [at 18.6 µM] | Potency [9] | outcome [10]

N#Cc1ccccc1C#N
inactive: outcome [1] | outcome [2] | outcome [3] | outcome [4] | outcome [6] | outcome [7] | outcome [8]
